In article PMC4336329 (PLoS ONE, 2015):
About 14,000 (4.5%) of roughly 310,000 compounds showed an effect of 50% or more. Effects have a minus sign here. The full list was thinned out, with strong results kept by preference.

target: human ether-à-go-go-related gene (hERG) potassium channel (human, UniProt Q12809); experiment: primary screen, population patch clamp on CHO cells stably expressing hERG; higher = less effect of the substance
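Also: peak tail current of the secondary pulse compared with the same well before compound.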

human ether-à-go-go-related gene (hERG) potassium channel, sequence (Q12809 whole entry, looked up): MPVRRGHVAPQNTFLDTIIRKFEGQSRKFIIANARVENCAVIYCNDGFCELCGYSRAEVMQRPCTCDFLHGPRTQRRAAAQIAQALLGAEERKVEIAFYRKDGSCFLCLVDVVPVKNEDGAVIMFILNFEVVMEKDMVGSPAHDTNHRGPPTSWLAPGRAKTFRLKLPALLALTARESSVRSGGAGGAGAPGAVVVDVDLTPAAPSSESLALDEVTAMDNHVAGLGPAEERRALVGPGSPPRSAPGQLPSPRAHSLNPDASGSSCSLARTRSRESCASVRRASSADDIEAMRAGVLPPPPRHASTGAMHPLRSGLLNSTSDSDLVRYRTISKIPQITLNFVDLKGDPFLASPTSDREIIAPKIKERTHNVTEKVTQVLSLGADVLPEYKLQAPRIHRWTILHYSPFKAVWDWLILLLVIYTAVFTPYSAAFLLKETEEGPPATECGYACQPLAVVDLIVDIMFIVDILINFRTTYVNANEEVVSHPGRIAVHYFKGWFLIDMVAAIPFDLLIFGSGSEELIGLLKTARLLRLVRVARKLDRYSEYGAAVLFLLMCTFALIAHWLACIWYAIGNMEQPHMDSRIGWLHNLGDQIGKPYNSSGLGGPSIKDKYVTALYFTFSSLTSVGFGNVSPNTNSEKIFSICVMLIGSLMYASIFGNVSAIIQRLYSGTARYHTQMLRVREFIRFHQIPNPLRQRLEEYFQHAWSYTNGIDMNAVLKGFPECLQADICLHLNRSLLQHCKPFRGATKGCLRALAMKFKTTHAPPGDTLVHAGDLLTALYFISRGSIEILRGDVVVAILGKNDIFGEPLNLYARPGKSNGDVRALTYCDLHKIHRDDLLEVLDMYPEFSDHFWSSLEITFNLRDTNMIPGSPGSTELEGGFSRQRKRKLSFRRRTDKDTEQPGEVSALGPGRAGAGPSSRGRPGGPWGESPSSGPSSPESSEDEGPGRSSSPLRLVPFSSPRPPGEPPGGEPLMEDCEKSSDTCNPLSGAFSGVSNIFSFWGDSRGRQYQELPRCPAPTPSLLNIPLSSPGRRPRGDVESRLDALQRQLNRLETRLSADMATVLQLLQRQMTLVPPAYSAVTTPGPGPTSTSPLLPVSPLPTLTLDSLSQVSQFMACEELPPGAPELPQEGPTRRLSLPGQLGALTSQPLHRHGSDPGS

Row | SMILES | hERG current change (%, negative = inhibition) at 10uM [%]
1 | CC1(C)C(CO)=CC(=O)C2=C1SCC(=O)N2 | -16.3
2 | CCCc1cc(=O)oc2cc(OCC(=O)N3CCC(C(=O)O)(c4ccccc4)CC3)ccc12 | 6.41
3 | Cc1cccc(-c2oc3ccc(-c4ccc5c(c4)OCO5)cc3c2C(=O)OCc2ccc(O)cc2)c1 | 6.27
4 | COC(=O)c1cc(O)cc(OC)c1C(=O)c1c(O)cc(C)cc1O | 4.87
5 | CCCCCCN1C=C/C(=C\C=C(C#N)C#N)c2ccccc21 | -37.4
6 | COc1ccc(NC(=O)CN2CCC(n3c(C)nc4cc(F)ccc43)CC2)c(OC)c1 | -4.64
7 | C=CCNC(=O)c1cc(-c2ccc(Br)cc2)on1 | 1.88
8 | Brc1cccc(-c2nnc3sc(CN4CCCCC4)cn23)c1 | -11
9 | COc1ccccc1CSc1ncc(-c2ccc([N+](=O)[O-])cc2)[nH]1 | -13.8
10 | CCOC(=O)c1c(C)oc2cc(Br)c(O)c(Br)c12 | 8.34
11 | CC(C)OCCCn1c(=O)c2ccccc2n2c(CCC(=O)NC3CCN(Cc4ccccc4)CC3)nnc12 | -51.4
12 | Cn1c(=O)n(Cc2ccc(F)cc2)c(=O)c2c1nc1n2CCN1Cc1ccco1 | -55.4
13 | CCCNS(=O)(=O)c1ccc(OCC(=O)N2CCN(Cc3ccc4c(c3)OCO4)CC2)cc1 | -32
14 | CCOC(=O)c1[nH]c2ccc(OC)cc2c1NC(=O)c1ccccc1C(=O)O | 14.2
15 | NC(=O)c1ccc(-n2nnnc2SCC(=O)Nc2ccccc2F)cc1 | 18.9
16 | c1ccc(CCNc2nc(-c3ccccn3)nc3ccccc23)cc1 | -78.6
17 | O=C(Nc1ccc(F)c(Cl)c1)c1ccccc1 | 0.672
18 | O=C(CN1CCC(n2nnc3cc(C(F)(F)F)ccc32)CC1)Nc1ccc2c(c1)OCCO2 | -36.5
19 | COc1ccc(C(=O)NCCCSC)cc1OC1CCN(C(C)C)CC1 | -11.8
20 | CC1CCN(CCOc2ccc(OCc3ccccc3)cc2)CC1.O=C(O)C(=O)O | -70.9
21 | O=C(c1ccco1)N1CCN(c2ncnc3c(-c4ccccc4)nsc23)CC1 | -14.2
22 | COc1nc(OC)nc(N2CCC(C(=O)NCc3ccc(F)cc3)CC2)n1 | -44.9

Row | SMILES | hERG current change (%, negative = inhibition) at 10uM [%]
23 | Cc1ccc(Cl)cc1NC(=S)N(CCN(C)C)Cc1cccs1 | -0.292
24 | Cc1nc2ccccc2c2c1CC(C)S2 (centres unmarked) | -16.8
25 | CCOC(=O)N1CCN(CCC(=O)c2ccc(OC)cc2)CC1.Cl | -18.2
26 | CC(=O)c1ccc(NC(=O)CN2CCC(C(=O)c3ccc(F)cc3)CC2)cc1 | -22.9
27 | Cc1nn(C)c(C)c1S(=O)(=O)N(CC(=O)NCc1ccco1)c1ccc(C(C)C)cc1 | 16.6
28 | CCCCc1ccc(N=N/C(C(=O)Nc2ccccc2OC)=C(/C)O)cc1 | -8.51
29 | COc1cc(C2N(c3ccccc3)CCN2c2ccccc2)ccc1OC(C)=O | -1.36
30 | O=c1c2ccccc2nc(-c2ccoc2)n1CCc1ccccc1 | -3.87
31 | CCCc1nc2ccccc2[nH]1 | 24.6
32 | CCOC(=O)CN(C#N)c1nc(C)cc(C)n1 | -7.84
33 | Cc1ccc(C(=O)NC2CC(=O)N(c3ccc4c(c3)OCCO4)C2)cc1[N+](=O)[O-] (centres unmarked) | 14.6
34 | CCc1ccc(NC(=O)CSc2nc(=O)n(CCCN3CCOCC3)c3c2CCC3)cc1 | -40
35 | CCCCNc1c(-c2ccc(OC)c(SC3CCCCC3)c2)nc2cc(C)ccn12.O=C(O)C(F)(F)F | 12.6
36 | Cc1ccc(S(=O)(=O)NC(CC(=O)NCC2CCCO2)c2ccco2)cc1 (centres unmarked) | 24.9
37 | O=C(NCc1ccc(Cl)cc1)C(=O)NCC(c1cccnc1)N1CCN(c2ccc(F)cc2)CC1 (centres unmarked) | -45.5
38 | CC(=O)NCCC(Cc1ccccc1)c1ccco1 (centres unmarked) | 5.91
39 | Cl.OC1(c2ccc3ccccc3c2)CCN(Cc2ccccc2)C1 (centres unmarked) | -57.1
40 | CCOc1ccc(CN(C)C(=O)CCl)cc1 | -1.2
41 | COc1ccccc1-c1cc2nc(C)c(CCC(=O)NC(C)CCc3ccco3)c(C)n2n1 (centres unmarked) | -62.5
42 | COCC1CCN(C(=O)c2oc3c(F)cccc3c2C)C1 (centres unmarked) | 0.639
43 | CCCCN(C)C(=O)c1ccc(S(=O)(=O)N2CCOCC2)cc1 | 17.3
44 | O=[N+]([O-])/C=C/c1cn(Cc2ccc(Cl)cc2)c2ccccc12 | 2.65

Row | SMILES | hERG current change (%, negative = inhibition) at 10uM [%]
45 | Cc1ccc(C2(C)NC(=O)N(CC(=O)N3CCN(S(=O)(=O)c4cccc(F)c4)CC3)C2=O)cc1 (centres unmarked) | -65.7
46 | COc1ccc(NC(=S)NCCN2CCC(C)CC2)cc1 | -46
47 | Cc1ccc(-n2c3c(cc(C(=O)O)c2=O)C(=O)CC(C)(C)C3)cc1 | 19.2
48 | O=C1OCCC1Sc1nc2ccccc2c(=O)n1Cc1ccccc1 (centres unmarked) | -82.4
49 | CN(C(=O)c1cccc(Cl)c1)C1CCCN(Cc2ccccc2F)C1 (centres unmarked) | 0.373
50 | CC1CN(CC(=O)Nc2cccc(C(=O)Nc3cccc(C(F)(F)F)c3)c2)CC(C)O1 (centres unmarked) | -54.3
51 | CCO[C@H]1OC(C(=O)Nc2ccccc2)=C[C@@H](c2coc3ccccc3c2=O)[C@@H]1CCCO | -28.5
52 | Cc1ccc(C2=NN(CCC(=O)NCc3ccc4c(c3)OCO4)C(=O)CC2)cc1 | -69.7
53 | C=CCc1cc(C)ccc1OCC(O)CN1CCN(c2ccccc2)CC1 (centres unmarked) | -47.5
54 | CN(C)c1ccc(CNCCC(Cc2ccccc2)c2ccco2)cc1 (centres unmarked) | -52.3
55 | CN(C)CCN(C(=O)CCS(=O)(=O)c1ccccc1)c1nc2c(F)cccc2s1 | 13.6
56 | COc1ccc(Cl)cc1NC(=S)NCc1cccnc1 | -15.3
57 | COc1ccc(Cn2c(C)nc3ccc([N+](=O)[O-])cc3c2=O)cc1 | -20
58 | Cc1ccc(-n2cc(CNCCCn3ccnc3C)c(-c3ccc(F)cc3)n2)cc1 | -71.7
59 | Cc1cc(C)nc(Nc2nc(C)c3cc4c(cc3n2)OCO4)n1 | -3.78
60 | COc1ccc(CCN2C(=O)C(Oc3ccccc3C)C2c2ccc3c(c2)OCO3)cc1 (centres unmarked) | -42.3
61 | O=C(/C=C/c1ccc([N+](=O)[O-])cc1)Nc1cccnc1 | -62.7
62 | COc1ccc(C(CNC(=O)C(C)(C)Oc2ccc(Cl)cc2)N2CCCCC2)cc1 (centres unmarked) | -53.8
63 | CCOc1ccc(NC(=O)COC(=O)c2cc([N+](=O)[O-])ccc2N2CCOCC2)cc1 | -43.8
64 | Cc1[nH]c(C)c(S(=O)(=O)N2CCCCC2)c1C(=O)N1CCCCC1 | 4.27
65 | O=C(c1cc2c(=O)n3ccccc3nc2s1)N1CCN(Cc2ccccc2)CC1 | -27.7
66 | CCOC(=O)c1sc2nc(C)nc(NCc3ccc(F)cc3)c2c1C | 17.2

Row | SMILES | hERG current change (%, negative = inhibition) at 10uM [%]
67 | COc1ccc(/C=C/CN2CCN(Cc3ccc(F)cc3)C(CCO)C2)cc1 (centres unmarked) | -58.5
68 | CCCCc1nc(NCCO)c(C#N)c2c1CCCC2 | -15.7
69 | CC1CCN(CCCNC(=O)Cn2ncc3c([nH]c4ccccc43)c2=O)CC1 | 9.35
70 | Cc1ccc(-c2cn(S(=O)(=O)c3cccc([N+](=O)[O-])c3)nc2N)cc1 | 15.3
71 | CCSc1sccc1C1C(C#N)=C(N)N(c2cccnc2)C2=C1C(=O)CCC2 (centres unmarked) | -31.5
72 | C[C@@H]1NC(=O)c2cc([N+](=O)[O-])cc(I)c2NCC[C@@H](C(N)=O)NC(=O)[C@H](CC(N)=O)NC1=O | 11.2
73 | Cc1ccc(CN2C(=O)CCC2C(=O)NCCc2ccccc2)cc1 (centres unmarked) | 7.99
74 | COc1ccccc1-n1cnnc1SC(C)C(=O)Nc1cccc([N+](=O)[O-])c1 (centres unmarked) | -8.19
75 | Cn1c(SCC(=O)Nc2cccc(F)c2)nnc1-c1cccnc1 | -33.1
76 | O=C(C1CCCN1C(=O)c1cccs1)N1CCN(Cc2ccc3c(c2)OCO3)CC1 (centres unmarked) | -6.29
77 | O=C(N/C(=C/c1cccs1)C(=O)N1CCOCC1)c1ccco1 | -1.03
78 | Cc1cccc(N2CCN(C(=O)c3ccc4nc(-c5ccco5)c(-c5ccco5)nc4c3)CC2C)c1 (centres unmarked) | 2.44
79 | Cc1nc2ccccc2c(=O)n1Cc1ccco1 | -7.41
80 | Cc1nnc(SCC(=O)N2CCc3ccccc3C2)n1-c1ccccc1 | -23.6
81 | O=C(Cc1ncc(C(F)(F)F)cc1Cl)N1CCN(c2ccccn2)CC1 | -17.2
82 | Br.Cn1c(=N)n(CC(=O)c2ccc(Cl)c(Cl)c2)c2ccccc21 | -64.1
83 | COc1ccc(C(=O)NC2CCN(CC(=O)Nc3c(C)cccc3C)CC2)cc1OC | 18.7
84 | CCOc1ccccc1CN1CCN(CC2CC2)CC1CCO (centres unmarked) | -2.67
85 | O=C(c1ccc2c(c1)OCO2)C1CCCN(C2CCN(CCc3ccccc3)CC2)C1 (centres unmarked) | -69.3
86 | c1ccc(C2c3[nH]c4ccccc4c3CCN2Cc2cccn2-c2ccccn2)nc1 (centres unmarked) | -70.5
